Results as given in PubChem BioAssay.
Active and inactive are the calls of the source.

Experiments:
[1] = binders of probe aFSTL3 on microarray, primary screen, stem cell growth factor project, biochemical, small-molecule microarray, fluorescence 635/667 (AID 1064); settings: higher = more signal;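 also: measures binding of the biotinylated anti-FSTL3 antibody to printed compounds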
[2] = binders from COS7 lysate, DM2A8 probe, primary screen, torsin A project, cell lysate, small-molecule microarray, fluorescence 635/667 (AID 1065); settings: higher = more signal, COS7 lysate expressing mutant human TOR1A
[3] = binders of probe aFGF2 on microarray, primary screen, stem cell growth factor project, biochemical, small-molecule microarray, fluorescence 635/667 (AID 1067); settings: higher = more signal;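 also: measures binding of biotinylated aFGF2 protein to printed compounds on slides; z-score merges feature fluorescence and signal-to-noise across triplicate slides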
[4] = binders of probe aFGF10 on microarray, primary screen, stem cell growth factor project, biochemical, small-molecule microarray, fluorescence 635/667 (AID 1071); settings: higher = more signal;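 also: score merges 667 nm spot intensity and signal to noise from triplicate slides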
[5] = biological target: Neurogenic locus notch homolog protein 2 (Homo sapiens) (UniProt Q04721); test: Notch2 binders on small-molecule microarrays, primary screen, biochemical, small-molecule microarray, 635 nm fluorescence, stem cell growth factors (AID 1073); settings: Notch2 binding, higher = more signal
[6] = biological target: Pro-neuregulin-1, membrane-bound isoform (Homo sapiens) (UniProt Q02297); test: NRG1 binders on small-molecule microarrays, primary screen, psychiatric disease protein project, biochemical, small-molecule microarray, fluorescence 635/667 (AID 1075); settings: NRG1 binding, 635 nm fluorescence, higher = more signal;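 also: score combines 667 nm spot fluorescence with signal to noise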
[7] = tested on: Neuregulin-1 EGF-like domain; test: binders of neuregulin-1 EGF-like domain, primary screen, biochemical, small-molecule microarray, 635 nm fluorescence (AID 1081); settings: small-molecule microarray binding, higher = more signal;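 also: binding of the protein to compounds printed on small-molecule microarray slides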
[8] = FRG1 promoter luciferase signal modulators, primary screen, FRG1 inhibition for FSHD, cell-based, C2C12 myotubes, firefly/Renilla luciferase, luminescence (AID 1084); settings: higher = more signal, called active from +8 up or from −8 down
[9] = binders of probe aFST on microarray, primary screen, stem cell growth factor project, biochemical, small-molecule microarray, fluorescence 635/667 (AID 1086); settings: higher = more signal;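 also: score merges 667 nm fluorescence with signal-to-noise of each printed compound spot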
[10] = binders of probe aHhip on microarray, primary screen, stem cell growth factor project, biochemical, small-molecule microarray, fluorescence 635/667 (AID 1087); settings: higher = more signal;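 also: score merges spot fluorescence at 667nm with spot signal to noise ratio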

Sequence of Neurogenic locus notch homolog protein 2 (Homo sapiens) (Q04721 whole entry, looked up, canonical isoform): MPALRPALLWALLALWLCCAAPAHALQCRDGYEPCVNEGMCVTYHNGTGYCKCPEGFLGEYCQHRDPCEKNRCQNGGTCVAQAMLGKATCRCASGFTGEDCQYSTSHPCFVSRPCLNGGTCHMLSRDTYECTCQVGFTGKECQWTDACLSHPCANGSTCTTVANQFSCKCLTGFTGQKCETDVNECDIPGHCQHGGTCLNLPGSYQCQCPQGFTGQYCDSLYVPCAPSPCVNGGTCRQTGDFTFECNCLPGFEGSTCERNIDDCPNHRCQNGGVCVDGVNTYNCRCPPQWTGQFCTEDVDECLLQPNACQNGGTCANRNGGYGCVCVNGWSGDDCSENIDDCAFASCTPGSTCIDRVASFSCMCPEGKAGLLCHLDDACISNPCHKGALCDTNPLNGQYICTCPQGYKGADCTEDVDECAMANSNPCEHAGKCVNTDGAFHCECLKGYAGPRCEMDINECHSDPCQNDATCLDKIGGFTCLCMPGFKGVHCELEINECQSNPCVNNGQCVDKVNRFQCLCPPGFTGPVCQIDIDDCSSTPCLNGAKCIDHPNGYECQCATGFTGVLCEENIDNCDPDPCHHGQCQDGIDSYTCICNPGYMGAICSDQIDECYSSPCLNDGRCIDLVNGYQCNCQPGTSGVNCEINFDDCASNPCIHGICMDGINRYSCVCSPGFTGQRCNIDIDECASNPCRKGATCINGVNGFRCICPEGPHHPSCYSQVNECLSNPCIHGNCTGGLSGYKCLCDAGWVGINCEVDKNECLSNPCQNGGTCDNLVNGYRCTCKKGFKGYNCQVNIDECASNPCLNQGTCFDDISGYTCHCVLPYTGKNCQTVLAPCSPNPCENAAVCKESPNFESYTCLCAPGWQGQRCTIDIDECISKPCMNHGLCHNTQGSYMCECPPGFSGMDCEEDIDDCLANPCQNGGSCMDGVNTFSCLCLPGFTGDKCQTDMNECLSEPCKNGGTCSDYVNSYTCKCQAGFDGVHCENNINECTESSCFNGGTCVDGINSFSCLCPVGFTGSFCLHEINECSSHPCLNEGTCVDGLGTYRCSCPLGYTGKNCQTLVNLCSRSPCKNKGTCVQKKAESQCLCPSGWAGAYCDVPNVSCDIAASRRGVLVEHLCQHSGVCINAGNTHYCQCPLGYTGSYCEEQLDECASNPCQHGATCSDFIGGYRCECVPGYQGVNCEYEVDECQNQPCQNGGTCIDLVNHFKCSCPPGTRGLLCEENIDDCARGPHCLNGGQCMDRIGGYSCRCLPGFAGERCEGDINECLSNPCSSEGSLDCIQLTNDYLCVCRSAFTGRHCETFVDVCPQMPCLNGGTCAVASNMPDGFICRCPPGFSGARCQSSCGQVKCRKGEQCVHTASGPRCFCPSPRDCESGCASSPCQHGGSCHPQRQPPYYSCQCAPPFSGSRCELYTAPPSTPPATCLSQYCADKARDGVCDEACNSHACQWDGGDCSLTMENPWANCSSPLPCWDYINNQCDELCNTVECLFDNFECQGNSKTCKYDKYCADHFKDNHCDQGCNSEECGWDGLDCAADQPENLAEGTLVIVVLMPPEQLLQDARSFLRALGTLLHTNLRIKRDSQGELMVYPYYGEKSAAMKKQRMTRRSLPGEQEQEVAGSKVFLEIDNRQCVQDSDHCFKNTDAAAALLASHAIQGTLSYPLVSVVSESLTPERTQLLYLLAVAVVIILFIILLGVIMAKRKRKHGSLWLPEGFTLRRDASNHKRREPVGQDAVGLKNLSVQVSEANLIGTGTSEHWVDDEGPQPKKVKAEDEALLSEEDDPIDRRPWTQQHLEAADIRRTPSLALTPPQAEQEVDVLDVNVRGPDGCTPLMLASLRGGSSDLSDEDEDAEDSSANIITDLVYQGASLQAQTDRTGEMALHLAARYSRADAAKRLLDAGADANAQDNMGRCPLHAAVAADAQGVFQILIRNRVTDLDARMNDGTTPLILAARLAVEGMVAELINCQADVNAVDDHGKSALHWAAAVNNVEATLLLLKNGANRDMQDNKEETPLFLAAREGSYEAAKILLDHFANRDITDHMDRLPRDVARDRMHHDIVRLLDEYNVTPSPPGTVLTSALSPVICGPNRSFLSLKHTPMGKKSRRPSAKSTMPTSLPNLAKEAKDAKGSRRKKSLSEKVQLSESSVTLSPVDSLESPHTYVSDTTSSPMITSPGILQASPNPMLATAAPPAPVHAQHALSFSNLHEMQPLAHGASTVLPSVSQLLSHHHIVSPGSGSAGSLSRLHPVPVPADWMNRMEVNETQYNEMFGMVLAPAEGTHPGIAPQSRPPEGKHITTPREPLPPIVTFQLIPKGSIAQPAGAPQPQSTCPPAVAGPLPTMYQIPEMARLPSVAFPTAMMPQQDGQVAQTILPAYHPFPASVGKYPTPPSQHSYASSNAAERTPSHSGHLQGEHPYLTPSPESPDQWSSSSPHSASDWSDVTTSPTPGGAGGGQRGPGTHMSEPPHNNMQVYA
Sequence of Pro-neuregulin-1, membrane-bound isoform (Homo sapiens) (Q02297 whole entry, looked up, the tested form may be a part, canonical isoform): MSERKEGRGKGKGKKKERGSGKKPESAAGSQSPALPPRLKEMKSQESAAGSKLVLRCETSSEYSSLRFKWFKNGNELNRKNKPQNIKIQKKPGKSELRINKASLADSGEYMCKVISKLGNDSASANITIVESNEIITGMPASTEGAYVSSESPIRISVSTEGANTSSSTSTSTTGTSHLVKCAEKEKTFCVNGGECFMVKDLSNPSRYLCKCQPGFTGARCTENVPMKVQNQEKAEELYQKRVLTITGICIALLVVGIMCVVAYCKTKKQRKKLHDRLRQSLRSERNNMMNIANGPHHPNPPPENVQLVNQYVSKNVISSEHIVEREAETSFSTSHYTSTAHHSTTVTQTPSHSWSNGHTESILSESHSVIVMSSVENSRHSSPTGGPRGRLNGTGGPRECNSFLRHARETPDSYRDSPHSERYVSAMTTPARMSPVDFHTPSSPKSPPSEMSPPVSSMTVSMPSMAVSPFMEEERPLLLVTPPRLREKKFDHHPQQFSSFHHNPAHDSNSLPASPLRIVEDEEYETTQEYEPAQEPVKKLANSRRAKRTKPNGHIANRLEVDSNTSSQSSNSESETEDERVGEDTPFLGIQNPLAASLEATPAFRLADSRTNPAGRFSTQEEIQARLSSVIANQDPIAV

SMILES	composite z-score [1]	composite z-score [2]	composite z-score [3]	composite z-score [4]	composite z-score [5]	composite z-score [6]	composite z-score [7]	z-score [8]	composite z-score [9]	composite z-score [10]
COCC(=C=CC[C@H](O)c1ccc(CO)o1)CCO	-0.254	-0.0406	0.0154	0.553	-0.234	1.19	1.23	0.461 (inactive)	0.51	0.382
COc1ccc(C(=O)Nc2ccc(CN3C(=O)[C@]4(O[C@H](CC(=O)N5Cc6ccccc6C[C@H]5CO)[C@@H]([Si](C)(C)c5ccc(OC)cc5)[C@@H]4C)c4ccccc43)cc2)cc1	-0.402	0.716	-0.0785	0.357	0.397	1.48	0.95	-1.89 (inactive)	0.0491	-0.0618
O=c1cccc(-c2ccc([N+](=O)[O-])cc2)o1	-0.164	-0.0642	0.0008	0.287	0.698	-0.283	0.348	-0.0029 (inactive)	-0.192	-0.0263
O=C1N(CCS(=O)(=O)c2ccccc2)c2ccccc2[C@H]2OC(c3ccc(OCCCO)cc3)=N[C@@]12Cc1ccccc1	0.529	0.756	0.0918	0.102	0.918	-0.0845	1.29	-0.375 (inactive)	0.772	-0.0663
C=CCC(OC(C)=O)[C@@H]1[C@@H](N(Cc2cc3ccccc3o2)C(=O)Cc2ccc(F)cc2)c2cc(OCCCO)ccc2N1C(=O)Cc1ccc2ccccc2c1 (stereo not given in full)	-0.367	-0.804	-0.017	-0.469	-0.665	-0.436	0.112	-1.47 (inactive)	0.0652	-0.306
N[C@@H](Cc1ccccc1)C(=O)NCc1cn(Cc2ccccc2)nn1	0.231	0.595	-0.0465	0.157	0.108	-0.191	1.04	0.46 (inactive)	0.145	-0.0296
COC(=O)C(CC#Cc1ccc2c(c1)[C@]1(C(=O)N2)[C@H](c2ccc(O)cc2)N2[C@H](c3ccccc3)[C@H](c3ccccc3)OC(=O)[C@H]2[C@@H]1C(=O)NC[C@H](O)c1ccccc1)C(=O)OC	-0.14	0.249	-0.0592	1.06	0.791	-0.0744	1.4	0.798 (inactive)	0.257	0.0749
COC(=O)C/C=C/C[C@]1(O)C(=O)N(C)c2ccccc21	-0.408	0.598	-0.148	-0.294	0.223	-0.419	0.797	-1.59 (inactive)	0.164	-0.0708
C=CCN1C(=O)[C@]2(CCS(=O)(=O)c3ccccc3)N=C(c3ccc(OCCCO)cc3)O[C@@H]2c2ccccc21	-0.104	0.264	0.0109	0.162	0.84	0.445	1.28	-1.9 (inactive)	0.454	-0.121
CC(C)C(O)C1C=CC2C(=O)N(c3ccccc3)C(=O)C2N1Nc1ccccc1 (stereo not given)	-0.393	0.466	0.0293	0.79	1.49	1.24	1.39	0.33 (inactive)	1.53	0.158
CCCC[C@@H](O)C1=C(COC)C[C@H]2C(=O)N(C)C(=O)[C@H]2[C@H]1CO	-0.439	0.131	-0.176	0.466	-0.02	-0.321	-0.282	-1.21 (inactive)	0.0794	-0.16
CC(C)N1C(=O)C[C@@](C(=O)NC2CC2)(c2ccc([N+](=O)[O-])cc2)[C@H]1c1ccc(CO)cc1	0.632	0.387	-0.111	0.173	-0.551	1.75	1.35	0.74 (inactive)	-0.551	-0.0994
NC(=O)NCC#Cc1ccc2c(c1)[C@]1(C(=O)N2)[C@H](c2ccccc2OCCO)N2[C@H](c3ccccc3)[C@H](c3ccccc3)OC(=O)[C@H]2[C@@H]1C(=O)NC[C@H](O)c1ccccc1	-0.0058	1.37	-0.085	0.262	-0.667	0.319	-0.32	-0.308 (inactive)	-0.312	-0.122
CC(C)(C)OC(=O)COc1cccc(C(=O)CCN2CCOCC2)c1	1.39	0.262	-0.0741	-0.459	-0.742	0.359	0.187	1.57 (inactive)	0.482	-0.243
COC(=O)C1=CC(CCCO)=CC(c2cccs2)N(Cc2cccc(OC(F)(F)F)c2)C=C1C(=O)OC (stereo not given)	-0.55	0.203	0.11	0.583	1.51	1.93	1.2	0.0099 (inactive)	1.5	0.0053
CC1=C2[C@@H](CCc3ccccc3)OB(O)C[C@@H]2[C@@H]2C(=O)N(Cc3ccccc3)C(=O)[C@@H]2C1	-0.575	-0.0096	-0.155	0.0928	0.529	0.0808	1.02	-0.0949 (inactive)	0.0584	-0.0618
COc1ccc(C#Cc2ccc3c(c2)[C@]2(C(=O)N3)[C@H](C(=O)O)[C@H]3C(=O)O[C@H](c4ccccc4)[C@H](c4ccccc4)N3[C@@H]2c2ccc(O)cc2)cc1	0.499	0.928	-0.0557	0.221	-0.0571	0.418	1.28	0.247 (inactive)	0.105	-0.134

SMILES	composite z-score [1]	composite z-score [2]	composite z-score [3]	composite z-score [4]	composite z-score [5]	composite z-score [6]	composite z-score [7]	z-score [8]	composite z-score [9]	composite z-score [10]
CCCC=C(CCC)[C@@H](NS(=O)(=O)c1ccc(C(F)(F)F)cc1)c1ccccc1	-0.0179	-0.0296	0.143	-0.0601	0.0998	-0.152	0.428	1.75 (inactive)	0.302	0.37
COC(=O)C1=CC(CCCO)=CC(c2cccs2)N(C)C=C1C(=O)OC (stereo not given)	0.0256	-0.106	-0.0737	-0.379	-0.324	1.08	1.33	-0.656 (inactive)	-0.0824	-0.0994
C#Cc1cc2ccccc2oc1=O	0.985	-0.109	0.153	-0.232	-1.81	0.785	1.29	1.35 (inactive)	-0.839	-0.14
CN(C)C(=O)[C@@]1(Cc2ccccc2)N=C(c2ccc(OCCCO)cc2)O[C@H]1c1ccccc1	0.558	0.459	0.133	1.24	1.5	1.18	1.29	-1.57 (inactive)	0.889	0.28
COCCOC(=O)N1C(=O)[C@@]2(c3cc(C#CCCO)ccc31)[C@H](c1ccc(OCCO)cc1)N1[C@H](c3ccccc3)[C@H](c3ccccc3)OC(=O)[C@H]1[C@@H]2C(=O)Nc1nc2ccccc2s1	0.878	0.68	0.0943	0.575	0.586	0.222	1.1	2.92 (inactive)	1.24	0.547
C[N+](C)(C)CCCCCCNC(=O)[C@@H]1C[C@@H]2C(=O)N3CCC[C@H]3C(=O)N2[C@@H]1c1ccc(O)cc1	-0.138	1.74	-0.0788	0.571	0.43	0.317	1.34	3.36 (inactive)	0.648	0.21
O=C1OCCC=C[C@H]2OC34C=CCN(Cn5nnc6ccccc65)C(=O)[C@H]3N(CCCO)C(=O)[C@@H]4C12 (stereo not given in full)	0.32	-0.173	-0.116	-0.169	-1.3	-0.763	0.437	0.0397 (inactive)	-0.601	-0.236
CC(C)[Si]1(C(C)C)OCc2cc(-c3ccc(-c4ccc(Cl)c(Cl)c4)o3)nc(-c3ccccc3)c21	0.695	-0.464	-0.147	-0.818	-1.65	0.314	-0.914	-0.358 (inactive)	-0.774	-0.134
C=C(COC)/C(=C/C[C@H](OC(=O)c1ccncc1)c1ccccc1OCCO)c1cc(C(=O)OC)ccc1OC	-0.457	0.562	-0.167	0.67	0.302	1.16	0.869	-0.872 (inactive)	0.431	-0.442
C=CCNC(=O)[C@@H]1[C@H]2C(=O)O[C@H](c3ccccc3)[C@H](c3ccccc3)N2[C@H](c2ccc(OCCO)cc2)[C@@]12C(=O)N(C(=O)OCCOC)c1ccc(C#Cc3ccc(OC)cc3)cc12	-0.412	0.1	-0.126	0.0179	0.801	1.1	1.07	-0.309 (inactive)	0.267	-0.0955
COc1cc(NN2C(C(O)c3cc(OC)c(OC)c(OC)c3)C=CC3C(=O)N(C)C(=O)C32)cc(OC)c1OC (stereo not given)	-0.0324	0.427	-0.0613	0.899	1.34	1.98	1.23	0.78 (inactive)	0.572	0.12
[N-]=[N+]=Nc1ccccc1[C@@H]1OC(c2ccc(OCCCO)cc2)=N[C@]1(Cc1ccccc1)C(=O)N1CCCCC1	0.0153	1	0.122	0.9	1.39	1.37	1.28	-2.33 (inactive)	1.46	0.249
NC(=O)[C@@]1(Cc2ccccc2)COC(c2ccc(OCCCO)cc2)=N1	0.634	0.758	-0.0594	-0.281	0.29	1.37	1.16	1.47 (inactive)	0.252	-0.0684
CCOC(=O)C[C@H]1[C@H](OC(=O)Cc2ccc3c(c2)OCO3)[C@@H](NC(=O)c2ccc3ccccc3n2)c2cc(OCCCO)ccc2N1C(=O)c1ccccc1	-0.0059	0.111	0.051	0.202	0.64	0.405	-0.111	1.15 (inactive)	0.23	-0.069
O=C(C1N=C(c2ccc(OCCCO)cc2)N(c2ccccc2)O1)N1CCCCC1 (stereo not given)	0.819	1.49	0.182	0.938	1.05	1.99	1.36	2.39 (inactive)	1.13	-0.0952
C=CC[C@@]1(C(=O)NCCCOC)N=C(c2ccc(OCCCO)cc2)O[C@@H]1c1ccccc1	0.513	1.09	0.0679	-0.562	-0.0215	1.84	1.15	-1.24 (inactive)	0.74	0.712
CCCCNC(=O)c1ccc(C#CC(C)(C)C)c(OC(C)=O)c1	-0.769	0.212	-0.132	0.572	1.04	0.158	0.865	4.66 (inactive)	0.031	-0.0994
